Compound activity: PubChem BioAssay, Broad Institute
Shh pathway inh – blocks Sonic Hedgehog signaling; Shh-LIGHT2 Gli-luciferase reporter, 30 h; inhibition, % (no concentration beside the values); hit rate 2.1% among 22,000; AID 2313;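 active = mean inhibition across valid replicates above about 65%, limit read from the data; inconclusive = mean under the limit, yet half or more replicates past it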;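 also: pathway switched on by Shh-conditioned medium diluted 1 in 25 in low serum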
NOMO-1 viab – STK33 inhibitor candidate reducing NOMO-1 cell viability; NOMO-1 AML viability, CellTiter-Glo luminescence, 72 h; inhibition, % (concentration not given with the values); hit rate 7.5% among 37,000; AID 2330; in the data active = inhibition above about 80%; inconclusive = no clear call, values can overlap the other calls
MITF inhib – inhibitors of MITF. TRPM1 promoter luciferase, luminescence, 24 h. inhibition, % (no concentration beside the values). hit rate 0.28% among 37,000; in the data active = inhibition above about 85%; inconclusive = no clear call, values can overlap the other calls; inactive = below about 68%;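 also: human melanocyte line stably carrying TRPM1 promoter luciferase reporter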
Hits are given with their value; . = inactive; ? = inconclusive; / = no result shown; ! = not active in a repeat. Sampled rows, rich in hits. Any-hit rate of the full collection: about 7.8%.

SMILES	Shh pathway inh	NOMO-1 viab	MITF inhib
C[C@@H]1CN([C@@H](C)CO)C(=O)Cc2cc(NC(=O)Nc3ccc(F)cc3)ccc2O[C@@H]1CN(C)S(=O)(=O)c1cccs1	.	.	.
c1ccc(CSC23CC4CC(CC(C4)C2)C3)cc1	/	.	.
CS(=O)(=O)N(CC(=O)NC1CC1)c1ccccc1	/	.	.
C[C@@H]1O[C@@H](O[C@H]2[C@H](O[C@H]3CC[C@@]4(C)C(CC[C@]5(C)C4CC=C4C6CC(C)(C)CC[C@]6(C(=O)O)CC[C@]45C)[C@]3(C)CO)OC[C@H](O)[C@@H]2O)[C@H](O)[C@H](O)[C@H]1O (stereo partly specified)	73.7	119.3	.
C[C@H]1CN([C@@H](C)CO)C(=O)Cc2cc(NC(=O)CCCCCC(=O)Nc3ccccc3N)ccc2O[C@H]1CN(C)Cc1ccc(Cl)c(Cl)c1	/	126.9	.
C[C@@H]1CN([C@@H](C)CO)C(=O)c2cc(NC(=O)c3ccncc3)ccc2O[C@@H]1CN(C)Cc1ccc(C(=O)Nc2ccccc2N)cc1	/	?	.
CC(Sc1nc(N)cc(=O)[nH]1)C(=O)Nc1ccc(Cl)cc1 (stereo unspecified)	/	.	.
COc1ccc(OC)c(NS(=O)(=O)c2cccc3cccnc23)c1	/	.	.
COC(=O)C(C(CO)Cc1ccc(O)c(OC)c1)C(O)c1ccc(O)c(OC)c1 (stereo unspecified)	.	107.5	.
C=C1C(=O)O[C@H]2[C@H]1[C@@H](OC(=O)/C(C)=C\C)C[C@]1(C)O[C@@H]1[C@H]1O[C@H]1C(=C)[C@H]2O	.	120.9	.
CCOC(=O)CSc1nc2cccnc2s1	.	.	.
C[C@H]1CN([C@@H](C)CO)C(=O)Cc2cc(NS(=O)(=O)c3ccc(Cl)cc3)ccc2O[C@H]1CN(C)CC1CC1	/	.	.
Cc1ccsc1C1C(C(=O)c2ccco2)C(=O)C(=O)N1Cc1ccco1 (stereo unspecified)	/	.	.
COc1ccc(I)cc1C(Nc1cc(C)ccn1)c1ccc2cccnc2c1O (stereo unspecified)	/	111	.
C[C@@H]1CN([C@@H](C)CO)C(=O)c2cc(NC(=O)Nc3ccc(C(F)(F)F)cc3)ccc2O[C@@H]1CN(C)C(=O)Nc1ccc(F)cc1	.	112.6	.
CC(=O)OC1C(C)OC(OC2C(CO)OC(OC(=O)[C@]34CCC(C)(C)CC3C3=CCC5[C@@]6(C)CC[C@H](OC7OC(CO)C(OC8OC(CO)C(OC9OCC(O)C(O)C9O)C(O)C8O)C(O)C7O)[C@@](C)(CO)C6CC[C@@]5(C)[C@]3(C)CC4)C(OC3OC(C)C(O)C(O)C3O)C2O)C(O)C1O (stereo partly specified)	.	/	/
C[C@@H]1CN([C@@H](C)CO)C(=O)c2cccc(NC(=O)Nc3ccc(F)cc3)c2O[C@@H]1CN(C)C(=O)Nc1cccc2ccccc12	?	96	.
C[C@@H]1CN([C@H](C)CO)C(=O)Cc2cc(NC(=O)CCCCCC(=O)Nc3ccccc3N)ccc2O[C@H]1CN(C)Cc1ccc(-c2ccccc2)cc1	/	139.5	.
C[C@@H]1CN([C@H](C)CO)C(=O)c2cc(NC(=O)C3CCCCC3)ccc2O[C@@H]1CN(C)Cc1ccc(C(=O)Nc2ccccc2N)cc1	/	?	.
CCCC1O[C@@H]2C[C@H]3[C@@H]4CCC5=CC(=O)C=C[C@]5(C)[C@H]4[C@@H](O)C[C@]3(C)[C@]2(C(=O)CO)O1 (stereo partly specified)	.	.	.
CN(CC(=O)Nc1ccccc1[N+](=O)[O-])S(=O)(=O)c1ccccc1	/	.	.
COc1ccc(CN(C)C[C@@H]2Oc3c(NC(=O)c4ccc(-c5nccs5)cc4)cccc3C(=O)N([C@@H](C)CO)C[C@H]2C)cc1	.	.	.
CCCN1C(=O)C(O)(CC(=O)c2ccc(OC)c([N+](=O)[O-])c2)c2cc(Br)ccc21 (stereo unspecified)	/	113	.
COc1ccc(-c2nn(-c3ccccc3)cc2C2NC(=O)NC(C)=C2C(=O)OCc2ccccc2)cc1 (stereo unspecified)	/	.	.
CSc1ncc(Cl)c(C(=O)Nc2sc3c(c2C(=O)NCCc2ccccc2)CCC3)n1	/	.	.
SMILES	Shh pathway inh	NOMO-1 viab	MITF inhib
Cc1ccc(S(=O)(=O)N2C(=O)CCC2C(=O)Nc2ccc(Cl)c(Cl)c2)cc1 (stereo unspecified)	/	.	.
Cc1cc(C(=O)Nc2cccc3c2O[C@H](CN(C)Cc2ccc(Oc4ccccc4)cc2)[C@@H](C)CN([C@H](C)CO)C3=O)n(C)n1	?	111.1	.
Cc1cc(Cl)ccc1OCC(=O)Nc1cc(Cl)ccc1C(=O)O	/	.	.
C[C@@H]1CCCCO[C@H](CN(C)Cc2ccc(C(F)(F)F)cc2)[C@@H](C)CN([C@H](C)CO)C(=O)c2cc(NC(=O)CCCCCC(=O)Nc3ccccc3N)ccc2O1	/	131.2	.
COc1cccc(NC(=O)CNC(=O)c2cccs2)c1	/	.	.
COc1ccc(CN(C)C[C@@H]2Oc3ccc(NS(=O)(=O)c4ccc(F)cc4)cc3CC(=O)N([C@@H](C)CO)C[C@@H]2C)cc1	.	.	.
C[C@@H]1CN([C@H](C)CO)C(=O)Cc2cc(NC(=O)Cc3ccccc3)ccc2O[C@H]1CN(C)Cc1ccc(C(=O)Nc2ccccc2N)cc1	/	.	.
Cc1ccc2c(c1)C(=O)C1(O)CCN(c3ccccc3)C1=N2 (stereo unspecified)	.	109	.
C[C@@H]1CCCCO[C@@H](CN(C)Cc2ccc(C(F)(F)F)cc2)[C@@H](C)CN([C@H](C)CO)C(=O)c2cc(NC(=O)Cc3ccccc3)ccc2O1	.	106	.
C[C@@H]1CN([C@H](C)CO)C(=O)c2cccc(NC(=O)c3ccc(-c4nccs4)cc3)c2O[C@@H]1CN(C)Cc1ccc(Oc2ccccc2)cc1	70.5	88.6	.
CCOC(=O)c1ccc(NC(=O)CN2c3cccc4cccc(c34)S2(=O)=O)cc1	/	.	.
CC1(C)CC[C@]2(C(=O)O[C@@H]3O[C@H](CO)[C@@H](O)[C@H](O)[C@H]3O)CC[C@]3(C)C(=CCC4[C@@]5(C)CC[C@H](O[C@@H]6O[C@H](CO)[C@@H](O)[C@H](O)[C@H]6O)[C@@](C)(CO)C5CC[C@]43C)[C@@H]2C1 (stereo partly specified)	.	.	.
COC(=O)COc1ccc(NC(=O)c2ccc(OC)c([N+](=O)[O-])c2)cc1	/	121	.
Cc1c(CC(=O)O)c(=O)oc2cc(OCC(=O)O)ccc12	/	.	.
COc1ccc(NC(=O)Nc2ccc3c(c2)CC(=O)N([C@@H](C)CO)C[C@H](C)[C@@H](CN(C)S(=O)(=O)c2ccc(Cl)cc2)O3)cc1	74	.	.
C[C@@H]1CN([C@@H](C)CO)C(=O)c2cc(NC(=O)Nc3ccc(C(F)(F)F)cc3)ccc2O[C@H]1CN(C)C(=O)Nc1ccc(F)cc1	.	.	.
CC(=O)c1cccc(-n2nnnc2SCC(=O)Nc2ccccc2F)c1	/	.	.
CC1=CC(c2ccoc2)c2c(oc(N)c(C#N)c2=O)S1 (stereo unspecified)	.	.	.
C[C@@H]1CN([C@H](C)CO)C(=O)c2cc(NC(=O)Nc3ccc(F)cc3)ccc2O[C@@H]1CN(C)Cc1ccc(Oc2ccccc2)cc1	?	124	.
COC(=O)c1cc(OC)c(OC)cc1NC(=O)C(C)Oc1ccc(C(C)(C)C)cc1 (stereo unspecified)	/	?	.
NC(=NCc1ccccc1)NC(=O)c1nc(Cl)c(N)nc1N	68.8!	91.0!	.
C[C@@H]1CCCCO[C@@H](CN(C)Cc2ccc(Cl)c(Cl)c2)[C@@H](C)CN([C@H](C)CO)C(=O)c2cc(NC(=O)Cc3ccccc3)ccc2O1	/	102.0	.
c1nncn1N=C1CCCCC1	.	.	.
Cc1ccc(S(=O)(=O)Nc2ccc3c(c2)C(=O)N([C@@H](C)CO)C[C@@H](C)[C@H](CN(C)Cc2ccc(C(=O)Nc4ccccc4N)cc2)O3)cc1	/	.	.
O=C(O)c1ccc(CNC(=O)c2cccnc2C(=O)O)cc1	/	.	.
SMILES	Shh pathway inh	NOMO-1 viab	MITF inhib
C[C@H](CO)N1C[C@H](C)[C@@H](CN(C)Cc2ccc(C(F)(F)F)cc2)Oc2ccc(NS(=O)(=O)c3ccccc3)cc2C1=O	/	.	.
Cc1nnc(SCC(=O)Nc2ccccc2C(F)(F)F)n1-c1ccc(Cl)cc1	/	.	.
COc1ccc(S(=O)(=O)Nc2ccc3c(c2)C(=O)N([C@H](C)CO)C[C@H](C)[C@H](CN(C)Cc2ccc(C(=O)Nc4ccccc4N)cc2)OCCCC[C@@H](C)O3)cc1	/	126	.
Cc1cccc(C)c1N(CC(=O)NC1CCCCC1)S(C)(=O)=O	/	.	.
C[C@@H]1CN([C@@H](C)CO)C(=O)c2cccc(NC(=O)Nc3ccc(C(F)(F)F)cc3)c2O[C@H]1CN(C)C(=O)Nc1ccc(F)cc1	.	117	.
O=C(CSc1n[nH]c(-c2ccncc2)n1)Nc1sc2c(c1C(=O)Nc1ccccc1)CCCC2	/	.	.
COc1ccc2cc(Br)ccc2c1CC(=O)Nc1cccnc1	/	.	.
C[C@@H]1CN([C@H](C)CO)C(=O)Cc2cc(NS(=O)(=O)c3ccc(F)cc3)ccc2O[C@@H]1CN(C)Cc1ccc(-c2ccccc2)cc1	.	?	.
